Source: PubChem BioAssay (National Center for Advancing Translational Sciences (NCATS))
D1 PAM – Potentiators of Human D1 Dopamine Receptor: qHTS | HEK293 TREx D1 cells, calcium flux, dopamine EC20 potentiation | potentiation, % at 10 µM | 360,000 compounds, 0.036% hits | AID 504651, 2011; in the data active = potentiation above about 30%; note: 0% is about no effect
Target sequence (P21728 whole entry, looked up): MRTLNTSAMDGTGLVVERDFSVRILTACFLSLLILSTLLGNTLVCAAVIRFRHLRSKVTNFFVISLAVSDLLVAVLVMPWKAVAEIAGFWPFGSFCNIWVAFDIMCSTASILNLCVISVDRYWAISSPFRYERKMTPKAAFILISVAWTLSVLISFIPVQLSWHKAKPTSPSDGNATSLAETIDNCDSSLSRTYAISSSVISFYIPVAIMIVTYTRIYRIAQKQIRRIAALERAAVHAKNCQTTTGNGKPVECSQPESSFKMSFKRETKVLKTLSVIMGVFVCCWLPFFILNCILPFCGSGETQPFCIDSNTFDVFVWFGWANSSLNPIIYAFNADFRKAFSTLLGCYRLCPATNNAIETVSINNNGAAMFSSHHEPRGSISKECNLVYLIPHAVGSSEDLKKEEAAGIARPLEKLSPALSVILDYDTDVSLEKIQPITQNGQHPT
TRHR agonist – qHTS for Small Molecule Agonists and Allosteric Enhancers of Human TRH Receptor: Primary Screen for Agonists; TRHR cells, calcium flux fluo-8, FDSS agonist mode; activation, % at 2 µM; 360,000 compounds, 0.18% hits; Thyrotropin-releasing hormone receptor (Homo sapiens), P34981; AID 493084, 2011; note: 0% is about no effect
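Fluo-8-loaded TRHR cells; 10 s baseline, compound added, kinetic Ca2+ fluorescence read 1/s, agonist mode.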
D1 antag – Antagonist of Human D 1 Dopamine Receptor: qHTS. D(1A) dopamine receptor (Homo sapiens), P21728. HEK293 TREx D1 cells, calcium flux, dopamine EC80; hits give low values. activity change, negative = inhibition, % at 10 µM. 360,000 compounds, 3.2% hits; in the data active = activity change below about -30%; note: % is set by controls: 0 for no effect and ±100 for the full control effect
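After overnight tetracycline induction at 30 C, force-coupled D1 HEK293 cells took up a no-wash calcium dye at room temperature. Compounds were added and monitored 180 s, and the response to EC80 dopamine was then recorded.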
TRHR enhancer – qHTS for Small Molecule Agonists and Allosteric Enhancers of Human TRH Receptor: Primary Screen for Enhancers. 360,000 compounds, 0.66% hits. AID 493056, 2011. Thyrotropin-releasing hormone receptor (Homo sapiens), P34981. enhancement, % at 2 µM. TRHR cells, fluo-8 calcium fluorescence, EC20 TRH enhancement; in the data active = enhancement above about 30%; note: 0% is about no effect
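Enhancer read-out: after compound pinning and an initial kinetic agonist-mode read, an EC20 of TRH (10 nM final) was injected and fluo-8 calcium signal (Ex 480/Em 530) followed at 1 s/cycle for 100 cycles in TRHR-expressing cells.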
D1 ag – Allosteric Agonists of the Human D1 Dopamine Receptor: qHTS; HEK293 T-REx D1 cells, calcium flux, agonist mode; activation, % at 2 µM; 360,000 compounds, 1% hits; note: 0% is about no effect
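Agonism was scored from calcium flux recorded over 180 s (1 read/s) after pintool compound addition, following a 10-cycle baseline. Cells were inducible force-coupled HEK293 TREx D1, plated overnight at 30 C and loaded with no-wash calcium dye.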
GRP78 ERSR act – qHTS for Inducers of the Endoplasmic Reticulum Stress Response (ERSR) in Human Glioma: qHTS; 420,000 compounds, 0.02% hits; U87-MG GRP78 promoter luciferase reporter, 16 h; Potency, µM, inactives show at the highest dose activation, hits mostly activators; active = well fitted activation curve with a large enough effect; note: potency is the fitted concentration of half-maximal effect; series mostly up to about 76 µM; % of control where 0% means no effect; nearly all actives have a fitted effect of over 35% in size
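Stably transfected U87-MG human glioma cells carrying a GRP78-based luminescent sensor were seeded at 1000 cells/well, pin-dosed with compounds and incubated 16 h. Luciferase reagent was then added, and end-point luminescence was read after 10 min at room temperature.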
Numbers without * were called inactive; x = no result given. Most compounds without a hit are left out; they make up all but 4% or so of the library. Cut-off read from the data, not from the text of the source, unless noted: active = activation above about 30%; inactive = the rest.

SMILES | D1 PAM | TRHR agonist | D1 antag | TRHR enhancer | D1 ag | GRP78 ERSR act
Cc1ccc(S(=O)(=O)CCC(=O)OC(C)C(=O)NC2CCCCC2C)cc1 (configuration not stated) | -0.8 | -0.7 | -42.2* | -1.3 | 2.2 | -3.7%
CC(=O)c1ccc(F)c(-c2cc(C)cc3c2OC(CNC(=O)Cn2nc(C)nc2C)C3)c1 (configuration not stated) | x | x | x | x | x | -3.6%
COc1ccc(NC(=O)CC2CCCC2)cc1OC | -4.9 | 0.6 | -46.3* | 3.4 | 2.6 | -5.2%
N#Cc1nc(Cc2ccccc2)oc1NCc1cccnc1 | -6.2 | 0.3 | -25.0 | 1.4 | 1.9 | 3.0%
O=C(COC(=O)Cc1ccccc1F)Nc1ccc(SC(F)F)cc1 | -7.0 | 0.5 | -34.9* | -6.3 | 7.9 | -0.8%
CC(C)(C)NCC(O)COc1ccccc1C1CCCC1 (configuration not stated) | -4.4 | 1.7 | -15.9 | 0.5 | 31.1* | 1.4%
O=C(NNC(=S)NC(=O)c1ccc(Br)cc1)c1cccc([N+](=O)[O-])c1 | -1.2 | 4.1 | -4.5 | -6.1 | 32.2* | -4.8%
O=C(Cc1cccc2ccccc12)NCC(=O)Nc1ccccc1F | -3.0 | 0.0 | -51.2* | 12.7 | 0.7 | 1.5%
Cc1cc(Cl)ccc1OCC(=O)Nc1ccc2oc(=O)ccc2c1 | -10.9 | -0.6 | -29.2 | -2.7 | 7.6 | -4.2%
COc1ccc2cc(-c3[nH]ncc3CN3CCCN(c4ccccc4)CC3)ccc2c1 | 6.5 | 0.2 | 32.0 | 30.6* | 0.8 | 2.7%
COc1ccc(-c2sc(Nc3ccccc3)n[n+]2-c2ccccc2)cc1Br | 0.2 | 0.0 | -30.7* | -0.7 | 3.6 | -3.7%
O=C(CN1CCOCC1)Nc1cccc(C(F)(F)F)c1 | x | x | x | x | x | -4.3%
O=C(CC1SC(=O)N(c2ccccc2)C1=O)Nc1ccccc1 (configuration not stated) | -1.9 | 0.0 | -5.7 | -4.9 | 2.9 | 7.8%
COc1ccc(OCCSc2ccc(S(=O)(=O)N3CCCC3)cn2)cc1 | x | 1.1 | 0.0 | -0.7 | 22.2 | -5.3%
COc1ccc(N2C(=O)CC(Sc3nnc(-c4ccccc4)o3)C2=O)cc1 (configuration not stated) | -5.4 | -0.3 | -9.2 | 1.3 | 1.1 | -0.6%
Cc1nc(-c2cccnc2)sc1C(=O)Nc1ccc(C(F)(F)F)cc1 | -3.5 | 0.9 | -33.3* | 3.8 | 2.0 | -6.3%
Cc1cccc(NC(=O)c2cc(S(=O)(=O)N3CCc4ccccc43)cn2C)c1 | -2.3 | 0.0 | 5.5 | 1.3 | 8.1 | -4.6%
O=C(CNc1cccc(S(=O)(=O)N2CCCCCC2)c1)Nc1cccc([N+](=O)[O-])c1 | -10.8 | 0.1 | -32.3* | -1.9 | 8.2 | -3.0%
COc1cc(C(C)=O)ccc1OCC(=O)N1CCC(Cc2ccccc2)CC1 | x | x | x | x | x | -7.2%
CCC(C)NC(=S)N1CCN(C(c2ccccc2)c2ccccc2)CC1 (configuration not stated) | -4.5 | -0.2 | -30.5* | 5.5 | -0.4 | -4.4%
O=C1COc2ccc(C(=O)CSc3nnc(NCc4ccccc4)s3)cc2N1 | -5.0 | 0.2 | 7.4 | 0.3 | -0.4 | -3.9%
Cc1ccc2[nH]c3c(c2c1)CN(C(=O)CN1CCN(Cc2ccc4c(c2)OCO4)CC1)CC3 | -5.0 | 1.9 | -34.9* | 0.4 | 42.0* | -7.7%
CCO[C@H]1OC(C(=O)N2CCN(Cc3ccc4c(c3)OCO4)CC2)=C[C@@H](C2CCCCC2)[C@@H]1CCCO | -4.3 | -0.6 | 10.5 | 37.7* | -4.0 | -3.3%
COc1ccc(OC)c(S(=O)(=O)N2CCC(c3nc4ccccc4[nH]3)CC2)c1 | -4.6 | 0.6 | -5.4 | -9.7 | 2.6 | -3.4%
Cn1nc(-c2ccccc2)c2nc3ccccc3nc21 | 3.6 | 54.5* | 5.1 | 0.8 | 94.4* | 1.6%
SMILES | D1 PAM | TRHR agonist | D1 antag | TRHR enhancer | D1 ag | GRP78 ERSR act
O=c1cc(-c2ccccc2Cl)oc2c(NS(=O)(=O)c3ccccc3C(F)(F)F)ccc(O)c12 | -7.0 | -0.5 | -30.3* | -3.3 | 1.6 | -6.2%
O=C1COc2ccc(S(=O)(=O)Nc3ccc4c(c3)OCO4)cc2N1 | 1.2 | 0.4 | -31.7* | -0.2 | 5.8 | 0.5%
COc1cccc(C(=O)Nc2ccccc2-c2ccccc2)c1 | -3.5 | -0.6 | 1.0 | -4.0 | 8.5 | -0.5%
CC(Oc1ccc2ccccc2c1)C(=O)NNC(=O)Nc1ccccc1 (configuration not stated) | 5.5 | -0.1 | -37.1* | -0.9 | 1.1 | -5.6%
Cc1ccc(NC(=O)NC(=O)c2cnccc2C(F)(F)F)c(C)c1 | 0.2 | 0.3 | 12.0 | 3.7 | 2.5 | 1.9%
COc1ccc(OC)c(-n2c(SC)nnc2-c2c[nH]c3ccccc23)c1 | -1.1 | -0.3 | 2.6 | -3.6 | 1.6 | -0.9%
Cc1ccc[n+](CC(=O)N2CCCCC2)c1C | -2.6 | 2.7 | 4.9 | 2.3 | 2.7 | -2.0%
CC(=O)c1cccc(NC(=O)c2oc(=O)c3ccccc3c2-c2ccccc2)c1 | -1.6 | 0.7 | -43.4* | -16.1 | 5.3 | -2.3%
C=CCOC(/C=C/c1ccccc1)CC (configuration not stated) | x | x | x | x | x | -6.1%
O=C(CSc1ncc(S(=O)(=O)c2ccc(Cl)cc2)c(=O)[nH]1)Nc1cccc(C(F)(F)F)c1 | 3.5 | -0.2 | -31.6* | -2.2 | 0.4 | -1.8%
N#Cc1c(NC(=O)c2ccccc2Cl)n(Cc2ccccc2)c2nc3ccccc3nc12 | -3.5 | 4.1 | -16.2 | -8.0 | 14.0 | -3.5%
COc1ccc(-c2cc(-c3cccs3)c(C#N)c(SCC(=O)NCc3ccccc3OC)n2)cc1 | 3.2 | 2.8 | -35.7* | 8.2 | 5.9 | -6.4%
Cc1onc(-c2c(Cl)cccc2Cl)c1C(=O)N1CCCc2ccccc21 | 1.0 | -1.0 | 18.2 | 0.2 | 139.0* | 2.2%
Cc1ccc(SCc2nc(-c3ccc(C(=O)NCCc4ccc(Cl)cc4)cc3)oc2C)cc1 | -1.3 | 0.2 | 1.5 | 1.2 | 4.2 | -1.4%
O=C1CCC(C(=O)N(Cc2cccs2)C2(C(=O)NC3CCCCC3)CCCCC2)N1 (configuration not stated) | -0.8 | 0.6 | -3.7 | -2.5 | 2.0 | -1.3%
CN(C)C(=O)c1cccc(-c2cnc3cccnn23)c1 | x | x | x | x | x | -0.9%
O=C(NCc1cccc(CNC(=O)C(=O)NCc2ccco2)c1)C(=O)NCc1ccco1 | -4.0 | 0.3 | 6.2 | -3.5 | 1.4 | -0.8%
